Data taken from PubChem BioAssay (Tox21).
Results filed as inconclusive are left out. Where a call stands in place of a potency, no number is given. The source made the active and inactive calls. Unless noted, calls come from the whole dose curve; as a rule, active = well fitted curve in the direction sought with a large enough effect in the repeat runs; inconclusive = weak or mixed curves; inactive = flat fitted curve, though single readings scatter.

Columns and labels:
[1] = qHTS assay to test for compound auto fluorescence at 535 nm (green) in HEK293 cells (AID 720680)
[2] = qHTS assay to test for compound auto fluorescence at 460 nm (blue) in HEK293 cell free culture (AID 720681); note: potency is the fitted concentration of half-maximal effect
Outline: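 Test compounds were pinned into cell-free culture medium (DMEM with 10% FBS) and fluorescence was read directly at Ex/Em 405/460 nm. Signals were expressed as fluorescence equivalents of triamterene, with DMSO vehicle as control.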

[3] = qHTS assay to test for compound auto fluorescence at 535 nm (green) in HEK293 cell free culture (AID 720682)
Outline: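 Steps: dispense DMEM/10% FBS into empty wells; pin in compound or DMSO; measure fluorescence at 485/535 nm. Values are fluorescein equivalents.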

[4] = qHTS assay to test for compound auto fluorescence at 590 nm (red) in HEK293 cell free culture (AID 720683)
Outline: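 Tox21 10K library compounds were pinned into cell-free DMEM with 10% FBS and fluorescence was read at excitation 540 nm. Activity is expressed as Rose Bengal sodium equivalency.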

[5] = qHTS assay to test for compound auto fluorescence at 590 nm (red) in HepG2 cell free culture (AID 720684)
Outline: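 Red fluorescence (540 nm excitation, 590 nm emission) was measured after compound transfer into cell-free MEM supplemented with 10% FBS. Values are equivalencies against Rose Bengal sodium.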

[6] = qHTS assay to test for compound auto fluorescence at 460 nm (blue) in HepG2 cell free culture (AID 720685)
Outline: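 Compound (23 nL) or DMSO pinned into cell-free MEM with 10% FBS; blue fluorescence read at 405/460 nm excitation/emission, expressed as auto-fluorescence equivalency to triamterene.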

[7] = qHTS assay to test for compound auto fluorescence at 535 nm (green) in HepG2 cell free culture (AID 720686)
[8] = qHTS assay to test for compound auto fluorescence at 460 nm (blue) in HepG2 cells (AID 720687)
Outline: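 Cells (2,000/well in MEM with 10% FBS) attached overnight at 37 C, then were exposed to compound or DMSO for 1 hr at 37 C, 5% CO2. Fluorescence read at Ex/Em 405/460 nm, expressed as triamterene-equivalent signal.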

[9] = molecular target: Glucocorticoid receptor (Homo sapiens) (UniProt P04150); assay: qHTS assay to identify small molecule antagonists of the glucocorticoid receptor (GR) signaling pathway (AID 720692; active = well fitted inhibition curve with a large enough effect in the signal ratio in the repeat runs, not every such curve was filed as active; the % refers to the signal ratio; note: potency is the fitted concentration of half-maximal effect)
Outline: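 Fluorescence from cleaved LiveBLAzer B/G FRET substrate reports GRE-driven beta-lactamase in HeLa cells; compounds are tested against 5 nM dexamethasone (final) over 18 h at 37 C, substrate incubation 2 h at room temperature.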

[10] = molecular target: Glucocorticoid receptor (Homo sapiens) (UniProt P04150); assay: qHTS assay to identify small molecule agonists of the glucocorticoid receptor (GR) signaling pathway (AID 720691; active = well fitted activation curve with a large enough effect in the signal ratio in the repeat runs, not every such curve was filed as active; the % refers to the signal ratio)
Outline: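 Beta-lactamase reporter activity, read as fluorescence intensity, was measured in GR-bla HeLa cells exposed to compounds for 18 h at 37 C and then loaded with LiveBLAzer B/G FRET substrate for 2 h at room temperature.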

Glucocorticoid receptor (Homo sapiens), sequence (P04150 whole entry, looked up): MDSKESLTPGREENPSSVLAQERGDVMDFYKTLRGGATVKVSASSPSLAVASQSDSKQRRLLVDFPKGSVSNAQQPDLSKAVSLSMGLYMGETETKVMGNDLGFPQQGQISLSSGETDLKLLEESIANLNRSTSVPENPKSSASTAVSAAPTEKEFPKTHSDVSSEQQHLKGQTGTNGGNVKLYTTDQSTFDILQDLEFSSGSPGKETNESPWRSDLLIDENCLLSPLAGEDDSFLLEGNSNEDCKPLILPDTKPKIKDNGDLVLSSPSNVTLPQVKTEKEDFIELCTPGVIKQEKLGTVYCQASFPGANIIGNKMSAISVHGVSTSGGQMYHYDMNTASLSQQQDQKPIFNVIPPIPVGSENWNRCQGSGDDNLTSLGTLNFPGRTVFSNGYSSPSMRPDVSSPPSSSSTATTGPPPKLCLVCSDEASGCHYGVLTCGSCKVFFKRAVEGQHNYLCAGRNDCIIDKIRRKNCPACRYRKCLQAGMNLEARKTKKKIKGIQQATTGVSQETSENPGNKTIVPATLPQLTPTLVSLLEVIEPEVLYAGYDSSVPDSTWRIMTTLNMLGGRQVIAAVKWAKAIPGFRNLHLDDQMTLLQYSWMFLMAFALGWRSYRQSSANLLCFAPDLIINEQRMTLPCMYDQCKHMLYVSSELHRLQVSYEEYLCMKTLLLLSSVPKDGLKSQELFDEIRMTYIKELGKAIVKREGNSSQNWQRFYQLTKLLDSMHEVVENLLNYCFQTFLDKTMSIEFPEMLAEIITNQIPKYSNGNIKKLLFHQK

Compound	outcome [1]	Potency [2]	outcome [3]	outcome [4]	outcome [5]	Potency [6]	outcome [7]	Potency [8]	Potency [9]	Potency [10]
O=C(CCl)C(Cl)Cl	inactive	inactive	inactive	inactive	inactive	inactive	inactive	inactive	35 µM (active)	–
CN(C)c1ccc(N=Nc2ccccc2)cc1	inactive	inactive	inactive	inactive	inactive	inactive	inactive	inactive	inactive	–
C[C@]12CC[C@H]3[C@@H](CCC4=CC(=O)CC[C@@]43C)[C@@H]1CC[C@@H]2O	inactive	inactive	inactive	inactive	inactive	inactive	inactive	inactive	2.44 µM (active)	inactive
ClC(Cl)=C(c1ccc(Cl)cc1)c1ccc(Cl)cc1	inactive	inactive	inactive	inactive	inactive	inactive	inactive	inactive	inactive	inactive
CC(C)OS(C)(=O)=O	inactive	inactive	inactive	–	inactive	inactive	inactive	inactive	–	–
CCCCCCCCCC[N+](C)(C)CCCCCCCCCC	inactive	inactive	inactive	–	inactive	inactive	inactive	inactive	–	–
CCCCCCCCCCCCCN1CC(C)OC(C)C1 (stereo not given)	inactive	inactive	inactive	–	inactive	inactive	inactive	inactive	inactive	–
COP(=S)(OC)Oc1cc(Cl)c(Br)cc1Cl	inactive	inactive	inactive	–	inactive	inactive	inactive	inactive	–	–
Oc1ccc(C2(c3ccc(O)cc3)CCCCC2)cc1	inactive	inactive	inactive	–	inactive	inactive	inactive	inactive	–	–
CCCCCCCCCCCCCCC(Br)C(=O)O (stereo not given)	inactive	inactive	inactive	–	inactive	inactive	inactive	inactive	–	–
Cc1c(Cl)c(=O)oc2cc(OP(=O)(OCCCl)OCCCl)ccc12	inactive	12.6 µM (active)	inactive	inactive	inactive	–	inactive	–	inactive	–
N#CSCSC#N	inactive	inactive	inactive	–	inactive	inactive	inactive	inactive	–	–
